Cav3 T inh: inhibitors of human Cav3.2 T-type calcium channel. AID 449739. O95180. B-score at 10 µM. actives 4% (n = 100,000). Cav3.2-expressing cells, Fluo-4 calcium fluorescence FDSS; active compounds read low;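 active = single-dose well whose peak fluorescence ratio is a statistical outlier from its plate by either plate-standardised score or position-corrected B-score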
CYP2C9 act: CYP2C9 (human) activation | P11712 | recombinant CYP2C9, luciferin-H conversion, luminescence; active compounds read high; factor 1 = untreated enzyme, 0 = blocked | activation factor at 5 µM | actives 1.4% (n = 96,000);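 active = activation factor of 2 or more for CYP2C9 at a 5 µM dose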
CYP2C19 act: activators of human cytochrome P450 2C19. recombinant CYP2C19, luciferin-H EGE luminescence; active compounds read high; 0 = fully inhibited enzyme, 1 = untreated enzyme. 96,000 tested, under 10 active. P33261. activation factor at 5 µM. AID 1025;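 active = activation factor of at least 2 at 5 µM in the primary screen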
CYP2C19 inhib: blocks human cytochrome P450 2C19. CYP2C19 Supersomes, luciferin-H EGE luminescence, 30 min. actives 21% (n = 96,000). P33261. inhibition, % at 5 µM;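 active = CYP2C19 inhibition above a set limit at 5 µM in the primary screen, cut at about 50% in these data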
CYP2C9 inhib: human CYP2C9 inhibition; P11712; CYP2C9 Supersomes, luciferin-H conversion, luminescence; inhibition, % at 5 µM; actives 20% (n = 96,000);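 active = blocking of liver enzyme CYP2C9 beyond about 50% at 5 µM, limit read from the data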
Each line names hits and unclear results; the compound was inactive in the other large screens; ! = not active in a repeat. Most compounds without a hit are left out; they make up all but 27% or so of the library.

COc1cc2cc(CN(Cc3cccnc3)C(=O)NCc3ccccc3)c(=O)[nH]c2cc1OC	CYP2C19 inhib 51.7
CCCCc1nc2sc3c(SCC(=O)NCc4ccco4)ncnc3c2c2c1CCC2	CYP2C19 inhib 58, CYP2C9 inhib 82
O=S(=O)(c1ccc(Cl)cc1)n1ccc(-c2cccc(OCc3c(F)cccc3Cl)c2)n1	CYP2C9 inhib 59.6
Cn1c(SCC(=O)c2ccccc2)nnc1-c1ccco1	none (no result: CYP2C9 act, CYP2C19 act, CYP2C19 inhib, CYP2C9 inhib)
O=c1c2ccccc2nc(CSc2ncnc3nc[nH]c23)n1-c1cccc(C(F)(F)F)c1	none
Cc1ccc(NC(=O)Nc2ncccc2C)cc1	none
O=C(CCC1COc2ccccc2O1)NCC1COc2ccccc2O1 (stereo unspecified)	Cav3 T inh -9.64 (no result: CYP2C9 act, CYP2C19 act, CYP2C19 inhib, CYP2C9 inhib)
CCc1nc(NCC2CCCN2CC)c2nnn(Cc3ccccc3F)c2n1 (stereo unspecified)	none
CCOC(=O)Nc1sc(C(=O)N(CC)CC)c(C)c1C(=O)OCC	CYP2C9 inhib 68.6
Cc1ccccc1CNC(=O)Nc1cccs1	CYP2C19 inhib 72
CCOC(=O)c1nn(-c2ccccc2C)c2nc(-c3ccc(Cl)cc3)c(C#N)c(=O)n12	none
CCOC(=O)C1=C(C)NC(=O)NC1c1cccc(OC)c1OCc1ccccc1Cl (stereo unspecified)	none
Cc1nc2cccc(C(=O)NCc3ccccc3)c2o1	CYP2C9 inhib 62
Cc1cc(C)cc(N2C(=O)CC(N(C(=O)c3ccco3)c3cc(C)cc(C)c3)C2=O)c1 (stereo unspecified)	CYP2C9 inhib 62
O=C(COC(=O)c1ccccc1C(=O)N1CCN(c2ccccc2)CC1)Nc1ccc(F)cc1	CYP2C19 inhib 72, CYP2C9 inhib 91
Cc1ccc(-n2c(C)nc3c(cnn3-c3ccc(F)cc3)c2=O)cc1	none (no result: Cav3 T inh)
COc1ccc(Sc2cnn(-c3ccccc3)c(=O)c2Cl)cc1	CYP2C9 inhib 85
CCOC(=O)c1[nH]c(=O)[nH]c1CSc1nc(C)cc(C)n1	none
CC(C)C(=O)Nc1nnc(SCC(=O)NCc2cccs2)s1	none (no result: Cav3 T inh)
CC1(C(=O)NCc2ccccc2)Oc2ccccc2NC1=O (stereo unspecified)	CYP2C19 inhib 77, CYP2C9 inhib 76
Cc1cc(Cl)ccc1OCC(=O)NCCCN1CCOCC1	none
CC(Sc1nnc(-c2cccs2)n1-c1ccccc1)C(=O)NCc1ccco1 (stereo unspecified)	CYP2C19 inhib 71, CYP2C9 inhib 82
CCOC(=O)CN1C(=O)C(Sc2n[nH]c(-c3cccc(C)c3)n2)CCc2ccccc21 (stereo unspecified)	CYP2C19 inhib 57, CYP2C9 inhib 85
Cc1ccc(C)c(S(=O)(=O)C(C#N)c2nc3ccccc3nc2N2CCOCC2)c1 (stereo unspecified)	none
CCN1CCN(C(=O)c2cc3c(-c4ccc(Cl)cc4)nn(C)c3s2)CC1	none
CCn1c(SCc2ccc(C#N)cc2)nnc1-c1ccc(S(=O)(=O)N2CCCCC2)cc1	none
COc1ccc(/C=C/C(=O)Nc2sc3c(c2C(=O)NCc2cccnc2)CCCC3)cc1	CYP2C19 inhib 75, CYP2C9 inhib 97
COc1ccc(Cl)cc1C(=O)CSc1nnnn1C1CCCC1	CYP2C19 inhib 76
O=C(NCC1CCCO1)C1CCCCN1S(=O)(=O)c1ccc(F)cc1 (stereo unspecified)	none
Cc1ccc2[nH]c3c(=O)n(CCc4cnc[nH]4)cnc3c2c1	CYP2C19 inhib 98.6, CYP2C9 inhib 96.8
COC(=O)c1c(-c2ccc(C)cc2)csc1NC(=O)Cc1ccc(OC)c(OC)c1	CYP2C9 inhib 72 (no result: Cav3 T inh)
Cc1c(/C=C(\C#N)c2nn(-c3ccccc3)c(N)c2C#N)c2ccccc2n1Cc1ccc(F)cc1	none (no result: Cav3 T inh)
CCOC(=O)CSC1=C(C#N)C(c2ccc(Cl)cc2)C(C(=O)OC)C(=O)N1 (stereo unspecified)	none
CC(C)COC(=O)Nc1ccc(C(=O)O)cc1	none
CCOC(=O)c1c(C=O)c(C)n(Cc2ccccc2Cl)c1C	CYP2C19 inhib 98, CYP2C9 inhib 94
N#Cc1c(-c2cccc(F)c2)cc(-c2ccccc2)nc1Br	none
CCc1ccc(N2CC(C(=O)Nc3cc(C)ccc3F)CC2=O)cc1 (stereo unspecified)	CYP2C19 inhib 86.1, CYP2C9 inhib 90.9
COc1ccc(CCNC(=O)CSc2ncn[nH]2)cc1	CYP2C19 inhib 52.0
N#Cc1sc2nc(-c3cccs3)cc(-c3ccc(Cl)cc3)c2c1N	none
COc1ccc([C@H]2/C=C\CN(S(=O)(=O)c3ccc4ccccc4c3)[C@@H](C)C(=O)N2Cc2ccc(F)cc2)cc1	none (no result: CYP2C9 act, CYP2C19 act, CYP2C19 inhib, CYP2C9 inhib)
Cc1ccc(OCC(=O)Nc2ccc(F)cc2)cc1C	none (no result: CYP2C9 act, CYP2C19 act, CYP2C19 inhib, CYP2C9 inhib)
Cc1nn(C)cc1CNC(=O)Nc1cccc(Cl)c1	none
CCC(C)NC(=O)CN(c1ccc2c(c1)OCO2)S(=O)(=O)c1c(C)n[nH]c1C (stereo unspecified)	CYP2C19 inhib 76, CYP2C9 inhib 52
CN(C)CCCN1C(=O)C(=O)/C(=C(/O)c2ccc3c(c2)OCCO3)C1c1ccco1 (stereo unspecified)	none (no result: Cav3 T inh)
Cc1cc(C)n2cc(CSc3nnnn3C)nc2n1	none
O=C(Nc1nccs1)C12CC3CC(C1)CC(C(=O)Nc1nccs1)(C3)C2	CYP2C19 inhib 91.3, CYP2C9 inhib 81.2
COC(=O)c1cccc(S(=O)(=O)N2CCOCC2)c1	none
CN(CC(=O)OCC(=O)NC(=O)c1cccn1C)S(=O)(=O)c1ccc(Cl)cc1	none
O=C(NCC(c1cccnc1)N1CCOCC1)c1ccc2c(c1)OCO2 (stereo unspecified)	none (no result: CYP2C9 act, CYP2C19 act, CYP2C19 inhib, CYP2C9 inhib)
O=C(C/C=N\OCc1c(Cl)cccc1Cl)Oc1ccc(Cl)cc1Cl	none
CC1(c2ccc3noc(-c4ccc(Cl)cc4)c3c2)OCCO1	none (no result: Cav3 T inh)
CC12CC(c3ccccc3O1)C(C(=O)NCc1ccccc1)C(=O)N2 (stereo unspecified)	CYP2C19 inhib 60
COC(=O)c1cccc(NC(=O)NC2CCCN2S(=O)(=O)c2ccc(Cl)cc2)c1 (stereo unspecified)	CYP2C9 inhib 54.4
COc1ccc(CN(C(=O)c2snc(C(N)=O)c2N)C(C(=O)NC(C)(C)C)c2ccco2)cc1 (stereo unspecified)	none
Cc1ccc(N(C(C)C(=O)N2CCC(C)CC2)S(C)(=O)=O)cc1C (stereo unspecified)	none
CN(C)c1ccnc(Oc2ccccc2)c1C#N	none
O=S(=O)(N1CCCCCC1)N1CCN(S(=O)(=O)N2CCOCC2)CC1	none (no result: Cav3 T inh)
O=C(O)c1ccc(CN(c2ccccn2)S(=O)(=O)c2ccccc2)cc1	none
O=C(CN(Cc1ccccc1)C(=O)c1ccco1)NCc1ccc(F)cc1	CYP2C19 inhib 83.5
Cc1cc(C)cc(-c2nc(-c3ccncc3)no2)c1	CYP2C19 inhib 83.2
O=C(/C(=C/c1ccc(Cl)cc1)c1nc2ccccc2[nH]1)c1cccs1	CYP2C19 inhib 76.4, CYP2C9 inhib 99.1
COc1ccc(-c2noc(CCC(=O)Nc3cc(OC)ccc3OC)n2)cc1	CYP2C19 inhib 98.4, CYP2C9 inhib 82.2 (no result: Cav3 T inh)
CCn1c(C(=O)N2CCCC(C(=O)O)C2)cc2sccc21 (stereo unspecified)	none (no result: CYP2C9 act, CYP2C19 act, CYP2C19 inhib, CYP2C9 inhib)
Fc1ccccc1Cn1nnc2c(-n3ccnc3)ncnc21	CYP2C19 inhib 98.7, CYP2C9 inhib 90.6
Nc1cccnc1Sc1cc(Cl)c(Cl)cc1Cl	none
CSc1nnnn1-c1cccc(O)c1	CYP2C9 act 2.4
Cc1ccc(CNC(=O)c2ccccc2NS(C)(=O)=O)cc1	CYP2C19 inhib 55, CYP2C9 inhib 54

Screening data from PubChem BioAssay.
